Data on four compounds can be found in paper PMC6792352, “Limited Chemical Structural Diversity Found to Modulate Thyroid Hormone Receptor in the Tox21 Chemical Library” (Environmental Health Perspectives, 2019).

Molecules are shown by their SMILES.

Broadly, the AC50 is the concentration at which the activity in the assay is half-maximal.

The test has as its system thyroid hormone receptor (endogenous TRα and TRβ). Further details: species or system GH3-TRE-Luc (rat pituitary); GH3-TRE-Luc luciferase reporter, antagonist mode against 1 nM T3, loss of signal, qHTS. The following applies: read-out: Average AC50 (uM) GH3-TRE-Antag, antagonist mode, 1 nM T3, no GH3 cytotoxicity hit, Average AC50 (uM) GH3-TRE-Antag, 24 h.
For `CCCCCCCCn1cc[n+](C)c1` [1-Methyl-3-octylimidazolium chloride], the concentration at half-maximal activity (AC50) was found to be 28.9 µM. `Nc1ccc2cc3ccc(N)cc3nc2c1` [Proflavin hemisulfate]: the AC50 was 4.93 µM.

As for `OCCOCCN1CCN(C2=Nc3ccccc3Sc3ccccc32)CC1` [Quetiapine], the AC50 came to 34 µM.

Consider `CC(C)n1c(/C=C/[C@H](O)C[C@H](O)CC(=O)O)c(-c2ccc(F)cc2)c2ccccc21` [Fluvastatin sodium], for which the AC50 is 39.3 µM.
